Reference: PubChem BioAssay (Tox21)
Several values for one entry are separate records, joined by “and”; a condition that tells them apart may be missing. Identical values can stand only once. Records with an inconclusive call do not appear. Entries that show only a call come without a potency. Where a structure was tested more than once in an assay, its records may differ in their call. Activity calls are given as the source filed them. Unless noted, calls come from the whole dose curve; as a rule, active = well fitted curve in the direction sought with a large enough effect in the repeat runs; inconclusive = weak or mixed curves; inactive = no such curve, though single readings can be large; an effect the other way counts as inactive or inconclusive.

Legend:
[1] = qHTS assay to test for compound auto fluorescence at 535 nm (green) in HEK293 cells (AID 720680)
[2] = qHTS assay to test for compound auto fluorescence at 460 nm (blue) in HEK293 cell free culture (AID 720681)
Summary of the method: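 Compounds were added to cell-free DMEM with 10% FBS and fluorescence read directly. The blue channel used 405 nm excitation and 460 nm emission, with triamterene as the reference fluorophore.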

[3] = qHTS assay to test for compound auto fluorescence at 535 nm (green) in HEK293 cell free culture (AID 720682)
Summary of the method: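 Green-channel intensity (Ex/Em 485/535 nm) was recorded from compound-treated wells containing only DMEM with 10% FBS. Fluorescein provided the equivalency standard.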

[4] = qHTS assay to test for compound auto fluorescence at 590 nm (red) in HEK293 cell free culture (AID 720683)
Summary of the method: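 Cell-free wells of DMEM with 10% FBS received compound, and intrinsic fluorescence was read at excitation/emission 540/590 nm. Values expressed as equivalence to Rose Bengal sodium.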

[5] = qHTS assay to test for compound auto fluorescence at 590 nm (red) in HepG2 cell free culture (AID 720684)
Summary of the method: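 Auto fluorescence equivalency versus Rose Bengal sodium, red channel Ex/Em 540/590 nm; compounds in cell-free MEM/10% FBS; DMSO vehicle control.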

[6] = qHTS assay to test for compound auto fluorescence at 460 nm (blue) in HepG2 cell free culture (AID 720685)
Summary of the method: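 Cell-free plates of MEM plus 10% FBS received 23 nL compound or DMSO vehicle; blue-channel (405/460 nm) intensity scored against triamterene as reference fluorophore.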

[7] = qHTS assay to test for compound auto fluorescence at 535 nm (green) in HepG2 cell free culture (AID 720686)
[8] = target: Glucocorticoid receptor (Homo sapiens) (UniProt P04150); experiment: qHTS assay to identify small molecule agonists of the glucocorticoid receptor (GR) signaling pathway (AID 720691; active = well fitted activation curve with a large enough effect in the signal ratio in the repeat runs, not every such curve was filed as active; the % refers to the signal ratio); details: GR-bla HeLa, beta-lactamase reporter ratio, 18 h; activation: at 62.4 µM (top of the series)
Sequence of Glucocorticoid receptor (Homo sapiens) (P04150 whole entry, looked up): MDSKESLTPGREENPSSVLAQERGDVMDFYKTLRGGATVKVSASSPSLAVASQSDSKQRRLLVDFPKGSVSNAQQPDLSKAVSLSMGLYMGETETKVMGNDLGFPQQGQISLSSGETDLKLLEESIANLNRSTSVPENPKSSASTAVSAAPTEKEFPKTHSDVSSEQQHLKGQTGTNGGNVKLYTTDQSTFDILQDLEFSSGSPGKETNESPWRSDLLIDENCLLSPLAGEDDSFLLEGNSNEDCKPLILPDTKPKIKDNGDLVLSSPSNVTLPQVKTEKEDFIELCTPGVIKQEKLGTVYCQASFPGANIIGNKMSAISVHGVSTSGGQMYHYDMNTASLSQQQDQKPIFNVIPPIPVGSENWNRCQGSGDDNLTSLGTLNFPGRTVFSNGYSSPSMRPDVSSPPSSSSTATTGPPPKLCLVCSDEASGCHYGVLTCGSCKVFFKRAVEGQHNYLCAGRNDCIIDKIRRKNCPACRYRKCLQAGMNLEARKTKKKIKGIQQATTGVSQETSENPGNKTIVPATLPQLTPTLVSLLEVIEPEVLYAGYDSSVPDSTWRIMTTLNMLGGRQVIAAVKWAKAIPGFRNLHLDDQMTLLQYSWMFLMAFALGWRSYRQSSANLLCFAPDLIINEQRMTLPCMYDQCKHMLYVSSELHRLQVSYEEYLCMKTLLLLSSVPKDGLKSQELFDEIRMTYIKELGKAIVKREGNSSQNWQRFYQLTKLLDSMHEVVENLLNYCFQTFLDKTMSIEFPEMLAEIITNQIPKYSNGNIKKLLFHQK
Summary of the method: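 Measures GR pathway activation through a GRE-beta-lactamase reporter stably integrated in HeLa cells, with 18 h compound treatment at 37 C and fluorescence detection using a FRET substrate.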

[9] = qHTS assay to identify small molecule antagonists of the glucocorticoid receptor (GR) signaling pathway - cell viability counter screen (AID 720693); note: nearly all actives have a fitted effect of over 55% in size
[10] = qHTS assay for identifying genotoxic compounds that show differential cytotoxicity against isogenic chicken DT40 cell lines with known DNA damage response pathways - Rev3 mutant cell line (AID 743014); note: nearly all actives have a fitted effect of over 55% in size; note: potency is the fitted concentration of half-maximal effect
[11] = qHTS assay for identifying genotoxic compounds that show differential cytotoxicity against isogenic chicken DT40 cell lines with known DNA damage response pathways - Rad54/Ku70 mutant cell line (AID 743015); note: nearly all actives have a fitted effect of over 60% in size; note: potency is the fitted concentration of half-maximal effect
[12] = qHTS assay to identify small molecule antagonists of the androgen receptor (AR) signaling pathway - cell viability counter screen (AID 743033; note: nearly all actives have a fitted effect of over 45% in size; note: potency is the fitted concentration of half-maximal effect)
[13] = qHTS assay to identify small molecule antagonists of the androgen receptor (AR) signaling pathway using the MDA cell line - cell viability counter screen (AID 743041; note: nearly all actives have a fitted effect of over 45% in size; note: potency is the fitted concentration of half-maximal effect)
Summary of the method: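 Compound exposure lasted 16 h at 37C in MDA-kb2 AR-luc cells stimulated with R1881. Protease-based CellTiter-Fluor reagent was applied for the final 30 min and fluorescence measured.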

[14] = qHTS assay for identifying genotoxic compounds that show differential cytotoxicity against isogenic chicken DT40 cell lines with known DNA damage response pathways - wild type cell line (AID 743012); note: nearly all actives have a fitted effect of over 60% in size; note: potency is the fitted concentration of half-maximal effect
Summary of the method: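 Endpoint: CellTiter-Glo luminescence, 30 min RT. Cells: wild type DT40, 300/well. Exposure: compounds in DMSO, 40 h, 37 C/5% CO2, after ~0.5 h pre-incubation.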

[15] = target: Androgen receptor (Homo sapiens) (UniProt P10275); experiment: qHTS assay to identify small molecule agonists of the androgen receptor (AR) signaling pathway using the MDA cell line (AID 743040; note: nearly all actives have a fitted effect of over 20% in size)
Sequence of Androgen receptor (Homo sapiens) (P10275 whole entry, looked up): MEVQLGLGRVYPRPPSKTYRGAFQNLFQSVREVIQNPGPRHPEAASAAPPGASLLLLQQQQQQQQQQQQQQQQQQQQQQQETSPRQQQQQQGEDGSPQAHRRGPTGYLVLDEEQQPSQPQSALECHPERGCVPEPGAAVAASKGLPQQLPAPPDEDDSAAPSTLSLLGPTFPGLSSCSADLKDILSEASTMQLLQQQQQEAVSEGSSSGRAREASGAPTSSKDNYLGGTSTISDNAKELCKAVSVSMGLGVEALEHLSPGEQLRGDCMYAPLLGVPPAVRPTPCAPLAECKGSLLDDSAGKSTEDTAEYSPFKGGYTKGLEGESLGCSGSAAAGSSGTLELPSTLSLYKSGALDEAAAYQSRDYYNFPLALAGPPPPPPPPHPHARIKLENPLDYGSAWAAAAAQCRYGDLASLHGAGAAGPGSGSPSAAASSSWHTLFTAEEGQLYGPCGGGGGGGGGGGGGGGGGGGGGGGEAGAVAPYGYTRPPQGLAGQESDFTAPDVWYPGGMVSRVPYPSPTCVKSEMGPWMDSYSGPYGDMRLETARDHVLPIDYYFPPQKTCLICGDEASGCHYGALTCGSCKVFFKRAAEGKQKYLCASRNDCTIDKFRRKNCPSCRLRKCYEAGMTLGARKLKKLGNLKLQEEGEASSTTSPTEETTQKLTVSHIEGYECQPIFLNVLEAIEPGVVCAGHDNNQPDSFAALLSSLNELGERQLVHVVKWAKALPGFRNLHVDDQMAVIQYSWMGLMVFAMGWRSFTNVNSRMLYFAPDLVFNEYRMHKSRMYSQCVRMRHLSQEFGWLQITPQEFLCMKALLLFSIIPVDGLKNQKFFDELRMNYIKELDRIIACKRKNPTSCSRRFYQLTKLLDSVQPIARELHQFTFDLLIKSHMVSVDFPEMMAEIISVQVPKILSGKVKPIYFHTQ
Summary of the method: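 Testing was done with the MDA-kb2 AR-luc line, a human breast carcinoma stably transfected with MMTV-luciferase containing AR and GR response elements. Cells were exposed 16 h at 37C before ONE-Glo luminescence detection.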

[16] = target: Androgen receptor (Homo sapiens) (UniProt P10275); experiment: qHTS assay to identify small molecule antagonists of the androgen receptor (AR) signaling pathway using the MDA cell line (AID 743042; note: nearly all actives have a fitted effect of over 55% in size)
Summary of the method: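 MDA-kb2 breast carcinoma cells carrying MMTV-luciferase (AR/GR responsive) were co-treated with compounds and the agonist R1881 for 16 h at 37C. Inhibition read as ONE-Glo luminescence; CellTiter-Fluor fluorescence measured in parallel for cytotoxicity.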

[17] = target: Glucocorticoid receptor (Homo sapiens) (UniProt P04150); experiment: qHTS assay to identify small molecule antagonists of the glucocorticoid receptor (GR) signaling pathway (AID 720692; active = well fitted inhibition curve with a large enough effect in the signal ratio in the repeat runs, not every such curve was filed as active; the % refers to the signal ratio)
Summary of the method: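 Tox21 10K library screened in concentration-response for blockade of dexamethasone (5 nM final)-induced GRE-bla reporter activity in HeLa cells; 18 h treatment, fluorescence read.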

[18] = qHTS assay to test for compound auto fluorescence at 460 nm (blue) in HepG2 cells (AID 720687)
Summary of the method: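 HepG2 cells in MEM with 10% FBS, attached overnight at 37 C, were exposed to compound or DMSO for 1 hr at 37 C, 5% CO2. Blue fluorescence was read at 405/460 nm, with triamterene as reference fluorophore.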

[19] = target: Androgen receptor (Homo sapiens) (UniProt P10275); experiment: qHTS assay to identify small molecule agonists of the androgen receptor (AR) signaling pathway (AID 743036; active = well fitted activation curve with a large enough effect in the signal ratio in the repeat runs, with a control signal flat, not every such curve was filed as active; the % refers to the signal ratio)
Summary of the method: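 Cell-based FRET reporter assay: HEK293 line with a UAS-beta-lactamase construct, compounds added in DMSO, 16 h exposure at 37C, then 2 h substrate step at room temperature and fluorescence intensity read.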

SMILES	outcome [1]	Potency [2]	outcome [3]	outcome [4]	outcome [5]	Potency [6]	Potency [7]	Potency [8]	Potency [9]	Potency [10]	Potency [11]	Potency [12]	Potency [13]	Potency [14]	Potency [15]	Potency [16]	Potency [17]	Potency [18]	Potency [19]
CCCOC(=O)c1ccc(O)cc1	inactive	inactive	inactive	inactive	inactive	inactive	inactive	inactive	inactive	inactive and 68.6 µM (active)	inactive and 65.5 µM (active)	inactive	inactive						
CCCC(=O)c1cc(O)c(O)cc1O	inactive	inactive	inactive	inactive	inactive	inactive	inactive	inactive		29.8 µM (active)	45 µM (active)			24.3 µM (active)	inactive	inactive			
CN(C/C=C/c1ccccc1)Cc1cccc2ccccc12	inactive	inactive	inactive	inactive	inactive	inactive	inactive	inactive			26.6 µM (active)	inactive		26.6 µM (active)			inactive		
CC(C)Cc1ccc([C@H](C)C(=O)O)cc1	inactive	inactive	inactive	inactive	inactive	inactive	inactive	inactive	inactive	inactive	inactive	inactive	inactive				inactive		
CCCCCCCC[N+](C)(C)CCCCCCCC	inactive	inactive	inactive	inactive	inactive	inactive	inactive	inactive		1.19 µM (active) and 1.06 µM (active)	1.33 µM (active) and 944 nM (active)	16.9 µM (active) and 12 µM (active)	21.1 µM (active)	668 nM (active) and 531 nM (active)					
NC(=O)[C@@H]1C[C@]2(NC(=O)NC2=O)c2cc(F)ccc2O1	inactive	inactive	inactive	inactive	inactive	inactive	inactive		inactive		inactive	inactive	inactive	inactive					
COc1ccc2ccccc2c1	inactive	inactive	inactive	inactive	inactive	inactive												inactive	
C[C@H](O)CN(C)C	inactive	inactive	inactive	inactive	inactive	inactive	inactive		inactive	inactive	inactive	inactive	inactive	inactive					
CCCCCCCCCCCCCC(=O)OCC(COP(=O)([O-])OCC[N+](C)(C)C)OC(=O)CCCCCCCCCCCCC (configuration not stated)	inactive	inactive	inactive	inactive	inactive	inactive		inactive	inactive	inactive	inactive	inactive		inactive			inactive	inactive	
CO[C@H]1C[C@H](O[C@H]2[C@H](C)[C@@H](O[C@@H]3O[C@H](C)C[C@H](N(C)C)[C@H]3O)[C@@H](C)C[C@]3(CO3)C(=O)[C@H](C)[C@@H](O)[C@@H](C)[C@@H](C)OC(=O)[C@@H]2C)O[C@@H](C)[C@@H]1O	inactive	inactive	inactive	inactive	inactive	inactive		inactive	inactive	inactive	inactive	inactive	inactive	inactive			inactive	inactive	
CO/N=C(\C(=O)N[C@@H]1C(=O)N2C(C(=O)O)=C(CSc3cnns3)CS[C@H]12)c1csc(N)n1	inactive	inactive	inactive	inactive	inactive	inactive		inactive	inactive		inactive	inactive	inactive	inactive	inactive	inactive	inactive	inactive	inactive
S=C1NC=NC2N=CNC12 (configuration not stated)	inactive	inactive	inactive	inactive	inactive	inactive	inactive			48.6 µM (active)			inactive	54.5 µM (active)					
O=C1OC(=O)c2cc(-c3ccc4c(c3)C(=O)OC4=O)ccc21	inactive	inactive	inactive	inactive	inactive	inactive	inactive	inactive	inactive	54.5 µM (active)	54.5 µM (active)		inactive	17.2 µM (active)					
NCC(O)CC(=O)O (configuration not stated)	inactive	inactive	inactive	inactive	inactive	inactive	inactive	inactive	inactive	inactive	inactive	inactive	inactive	inactive			inactive		
COc1ccc(/C=N/NC(=O)c2ccncc2)c(C(=O)O)c1OC	inactive	inactive	inactive	inactive	inactive	inactive		inactive	inactive	inactive	inactive	inactive	inactive	inactive				inactive	
COC(=O)C(CN)c1c[nH]c2ccc(OC)cc12 (configuration not stated)	inactive	inactive	inactive	inactive	inactive	inactive			inactive		inactive	inactive	inactive	inactive				inactive	
